# Laboratory results reported in the supplement of paper PMC4466140.
# Target: CaNbp2
# Assay: SPOT peptide array binding signal intensity (averaged, normalized) (arbitrary units (background-subtracted, floor 0; scale differs between SH3 domains)); higher = stronger binding of the SH3 domain to the peptide
# In short: (§1)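 The binding signal is the normalized, background-subtracted spot intensity averaged over replicates; its arbitrary units differ between domains. It was obtained by incubating 10 μg/ml GST-fused SH3 domains from four yeast species overnight at 4°C in TBS-based blocking buffer on cellulose membranes with synthetic 15-mer peptides, cysteines replaced by serines, then detecting with anti-GST antibody, HRP anti-mouse secondary and luminol.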
row,Binder,SPOT peptide array binding signal intensity
1,GRLRPKRIAPWHLIQ,1940

# Target: CaRvs167
# Assay: as above
# In short: as §1
row,Binder,SPOT peptide array binding signal intensity
1,GRLRPKRIAPWHLIQ,9.17

# Target: CaRvs167-3
# Assay: as above
# In short: as §1
row,Binder,SPOT peptide array binding signal intensity
1,GRLRPKRIAPWHLIQ,49.2

# Target: CaSho1
# Assay: as above
# In short: as §1
row,Binder,SPOT peptide array binding signal intensity
1,GRLRPKRIAPWHLIQ,174

# Target: CaSla1-D1-D2
# Assay: as above
# In short: as §1
row,Binder,SPOT peptide array binding signal intensity
1,GRLRPKRIAPWHLIQ,143

# Target: CaSla1-D3
# Assay: as above
# In short: as §1
row,Binder,SPOT peptide array binding signal intensity
1,GRLRPKRIAPWHLIQ,1

# Target: ScAbp1
# Assay: as above
# In short: as §1
row,Binder,SPOT peptide array binding signal intensity
1,GRLRPKRIAPWHLIQ,13

# Target: ScBbc1
# Assay: as above
# In short: as §1
row,Binder,SPOT peptide array binding signal intensity
1,GRLRPKRIAPWHLIQ,24.5

# Target: ScBem1-D1
# Assay: as above
# In short: as §1
row,Binder,SPOT peptide array binding signal intensity
1,GRLRPKRIAPWHLIQ,8.5

# Target: ScBzz1-D1
# Assay: as above
# In short: as §1
row,Binder,SPOT peptide array binding signal intensity
1,GRLRPKRIAPWHLIQ,0.5

# Target: ScBzz1-D2
# Assay: as above
# In short: as §1
row,Binder,SPOT peptide array binding signal intensity
1,GRLRPKRIAPWHLIQ,3

# Target: ScCyk3
# Assay: as above
# In short: as §1
row,Binder,SPOT peptide array binding signal intensity
1,GRLRPKRIAPWHLIQ,242

# Target: ScFus1
# Assay: as above
# In short: as §1
row,Binder,SPOT peptide array binding signal intensity
1,GRLRPKRIAPWHLIQ,106

# Target: ScHof1
# Assay: as above
# In short: as §1
row,Binder,SPOT peptide array binding signal intensity
1,GRLRPKRIAPWHLIQ,0.25

# Target: ScHse1
# Assay: as above
# In short: as §1
row,Binder,SPOT peptide array binding signal intensity
1,GRLRPKRIAPWHLIQ,1020

# Target: ScLsb1
# Assay: as above
# In short: as §1
row,Binder,SPOT peptide array binding signal intensity
1,GRLRPKRIAPWHLIQ,2.5

# Target: ScLsb2
# Assay: as above
# In short: as §1
row,Binder,SPOT peptide array binding signal intensity
1,GRLRPKRIAPWHLIQ,2

# Target: ScLsb3
# Assay: as above
# In short: as §1
row,Binder,SPOT peptide array binding signal intensity
1,GRLRPKRIAPWHLIQ,131

# Target: ScLsb4
# Assay: as above
# In short: as §1
row,Binder,SPOT peptide array binding signal intensity
1,GRLRPKRIAPWHLIQ,2

# Target: ScMyo3
# Assay: as above
# In short: as §1
row,Binder,SPOT peptide array binding signal intensity
1,GRLRPKRIAPWHLIQ,1

# Target: ScMyo5
# Assay: as above
# In short: as §1
row,Binder,SPOT peptide array binding signal intensity
1,GRLRPKRIAPWHLIQ,1.5

# Target: ScNbp2
# Assay: as above
# In short: as §1
row,Binder,SPOT peptide array binding signal intensity
1,GRLRPKRIAPWHLIQ,1940

# Target: ScPex13
# Assay: as above
# In short: as §1
row,Binder,SPOT peptide array binding signal intensity
1,GRLRPKRIAPWHLIQ,10

# Target: ScRvs167
# Assay: as above
# In short: as §1
row,Binder,SPOT peptide array binding signal intensity
1,GRLRPKRIAPWHLIQ,27.7

# Target: ScSho1
# Assay: as above
# In short: as §1
row,Binder,SPOT peptide array binding signal intensity
1,GRLRPKRIAPWHLIQ,195

# Target: ScSla1-D1-D2
# Assay: as above
# In short: as §1
row,Binder,SPOT peptide array binding signal intensity
1,GRLRPKRIAPWHLIQ,134

# Target: ScSla1-D3
# Assay: as above
# In short: as §1
row,Binder,SPOT peptide array binding signal intensity
1,GRLRPKRIAPWHLIQ,5

# Target: SpAbp1-D1
# Assay: as above
# In short: as §1
row,Binder,SPOT peptide array binding signal intensity
1,GRLRPKRIAPWHLIQ,226

# Target: SpBbc1
# Assay: as above
# In short: as §1
row,Binder,SPOT peptide array binding signal intensity
1,GRLRPKRIAPWHLIQ,1

# Target: SpBzz1-D1
# Assay: as above
# In short: as §1
row,Binder,SPOT peptide array binding signal intensity
1,GRLRPKRIAPWHLIQ,228

# Target: SpBzz1-D2
# Assay: as above
# In short: as §1
row,Binder,SPOT peptide array binding signal intensity
1,GRLRPKRIAPWHLIQ,1.5

# Target: SpCyk3
# Assay: as above
# In short: as §1
row,Binder,SPOT peptide array binding signal intensity
1,GRLRPKRIAPWHLIQ,7

# Target: SpHof1
# Assay: as above
# In short: as §1
row,Binder,SPOT peptide array binding signal intensity
1,GRLRPKRIAPWHLIQ,70

# Target: SpHof1-2
# Assay: as above
# In short: as §1
row,Binder,SPOT peptide array binding signal intensity
1,GRLRPKRIAPWHLIQ,1.5

# Target: SpHof1-3
# Assay: as above
# In short: as §1
row,Binder,SPOT peptide array binding signal intensity
1,GRLRPKRIAPWHLIQ,299

# Target: SpHse1
# Assay: as above
# In short: as §1
row,Binder,SPOT peptide array binding signal intensity
1,GRLRPKRIAPWHLIQ,309

# Target: SpLsb1
# Assay: as above
# In short: as §1
row,Binder,SPOT peptide array binding signal intensity
1,GRLRPKRIAPWHLIQ,5.5

# Target: SpLsb4
# Assay: as above
# In short: as §1
row,Binder,SPOT peptide array binding signal intensity
1,GRLRPKRIAPWHLIQ,95.5

# Target: SpMyo1
# Assay: as above
# In short: as §1
row,Binder,SPOT peptide array binding signal intensity
1,GRLRPKRIAPWHLIQ,2.5

# Target: SpNbp2
# Assay: as above
# In short: as §1
row,Binder,SPOT peptide array binding signal intensity
1,GRLRPKRIAPWHLIQ,110

# Target: SpPex13
# Assay: as above
# In short: as §1
row,Binder,SPOT peptide array binding signal intensity
1,GRLRPKRIAPWHLIQ,4

# Target: SpRvs167
# Assay: as above
# In short: as §1
row,Binder,SPOT peptide array binding signal intensity
1,GRLRPKRIAPWHLIQ,9

# Target: SpSla1-D1-D2
# Assay: as above
# In short: as §1
row,Binder,SPOT peptide array binding signal intensity
1,GRLRPKRIAPWHLIQ,≤ 0

# Target: SpSla1-D3
# Assay: as above
# In short: as §1
row,Binder,SPOT peptide array binding signal intensity
1,GRLRPKRIAPWHLIQ,≤ 0
